The supplement of paper PMC10849652
The full data set covers some 8,800 targets. This sample favours those with a hit. About 0.5% of all pairs of compound and target were hits.

The targets below were run with CC(C)(C)Cn1c(N)nc2ccc(-c3[nH]c(C(C)(C)C)nc3-c3ccc(F)cc3)nc21 [ralimetinib] (assay: log2 fold change, soluble protein after heating vs DMSO (PISA); higher = thermal stabilisation; K562 lysate, 10 uM; active = over 0.2 and 3.5 SD of the protein, either way, in both replicates (recomputed)).
Method in brief: (§1)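 Log-two fold change in thermal stability relative to solvent controls is reported from duplicates. For each sample, crude K562 extract from dounce-homogenised pellets in PBS pH 7.4 with 1 mM MgCl2, at 1 mg/mL protein, was treated with 10 μM compound for 30 min. Aliquots heated for 3 min across 48°C-58°C were pooled, brought to 0.5% NP-40 at 4°C and cleared at 21,000xg for 90 min. The supernatant was quantified by TMTpro 16plex LC-MS/MS with channel sums equalised.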

Chain of UniProt Q9BW19 (Q9BW19 whole entry, looked up): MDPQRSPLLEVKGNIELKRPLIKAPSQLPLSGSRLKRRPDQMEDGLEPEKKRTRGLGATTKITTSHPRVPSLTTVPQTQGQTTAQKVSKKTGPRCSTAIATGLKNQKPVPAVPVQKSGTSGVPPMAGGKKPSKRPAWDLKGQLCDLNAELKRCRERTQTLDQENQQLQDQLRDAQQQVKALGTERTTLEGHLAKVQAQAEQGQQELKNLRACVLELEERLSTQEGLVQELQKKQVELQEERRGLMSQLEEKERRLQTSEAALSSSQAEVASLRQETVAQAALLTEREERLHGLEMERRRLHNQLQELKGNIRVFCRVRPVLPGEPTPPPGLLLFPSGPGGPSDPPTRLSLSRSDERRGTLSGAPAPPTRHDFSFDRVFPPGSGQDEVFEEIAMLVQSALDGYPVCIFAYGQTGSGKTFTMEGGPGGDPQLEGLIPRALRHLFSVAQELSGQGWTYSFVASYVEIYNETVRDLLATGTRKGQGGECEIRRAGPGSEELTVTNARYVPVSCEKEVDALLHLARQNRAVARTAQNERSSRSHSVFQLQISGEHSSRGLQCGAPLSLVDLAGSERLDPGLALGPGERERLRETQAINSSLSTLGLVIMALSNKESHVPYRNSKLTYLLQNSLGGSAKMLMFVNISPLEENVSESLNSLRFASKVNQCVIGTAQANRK
Chain of UniProt Q09328 (Q09328 whole entry, looked up): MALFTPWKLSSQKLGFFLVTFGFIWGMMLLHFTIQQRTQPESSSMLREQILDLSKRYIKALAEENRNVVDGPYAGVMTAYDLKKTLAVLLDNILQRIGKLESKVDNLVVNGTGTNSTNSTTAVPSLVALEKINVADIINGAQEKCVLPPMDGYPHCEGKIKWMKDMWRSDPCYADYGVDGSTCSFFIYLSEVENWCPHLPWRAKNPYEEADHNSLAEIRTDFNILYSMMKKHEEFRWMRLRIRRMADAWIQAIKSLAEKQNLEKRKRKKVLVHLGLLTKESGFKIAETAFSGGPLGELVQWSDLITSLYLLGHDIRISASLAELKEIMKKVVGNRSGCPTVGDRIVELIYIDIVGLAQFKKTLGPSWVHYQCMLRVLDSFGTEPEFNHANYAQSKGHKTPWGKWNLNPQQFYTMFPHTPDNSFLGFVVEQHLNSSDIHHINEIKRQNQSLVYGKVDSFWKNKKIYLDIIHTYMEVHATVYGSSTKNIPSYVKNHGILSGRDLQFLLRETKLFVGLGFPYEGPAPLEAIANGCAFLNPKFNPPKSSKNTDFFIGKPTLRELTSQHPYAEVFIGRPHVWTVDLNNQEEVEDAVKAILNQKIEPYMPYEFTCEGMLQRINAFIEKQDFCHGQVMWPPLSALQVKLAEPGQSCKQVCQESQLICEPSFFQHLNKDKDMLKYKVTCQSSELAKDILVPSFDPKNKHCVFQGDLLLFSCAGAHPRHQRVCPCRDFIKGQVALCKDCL
Chain of UniProt Q16644 (Q16644 whole entry, looked up): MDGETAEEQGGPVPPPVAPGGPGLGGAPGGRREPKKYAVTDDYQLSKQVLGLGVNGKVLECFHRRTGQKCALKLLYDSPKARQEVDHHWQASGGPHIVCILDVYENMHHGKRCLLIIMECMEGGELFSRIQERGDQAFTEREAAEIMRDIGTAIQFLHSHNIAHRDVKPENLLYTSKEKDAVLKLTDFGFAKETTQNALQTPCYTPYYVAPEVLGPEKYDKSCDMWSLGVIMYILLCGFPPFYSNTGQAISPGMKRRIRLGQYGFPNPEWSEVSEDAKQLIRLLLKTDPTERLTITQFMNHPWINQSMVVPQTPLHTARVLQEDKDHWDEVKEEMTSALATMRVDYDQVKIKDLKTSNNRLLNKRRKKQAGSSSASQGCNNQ
Chain of UniProt Q9Y448 (Q9Y448 whole entry, looked up): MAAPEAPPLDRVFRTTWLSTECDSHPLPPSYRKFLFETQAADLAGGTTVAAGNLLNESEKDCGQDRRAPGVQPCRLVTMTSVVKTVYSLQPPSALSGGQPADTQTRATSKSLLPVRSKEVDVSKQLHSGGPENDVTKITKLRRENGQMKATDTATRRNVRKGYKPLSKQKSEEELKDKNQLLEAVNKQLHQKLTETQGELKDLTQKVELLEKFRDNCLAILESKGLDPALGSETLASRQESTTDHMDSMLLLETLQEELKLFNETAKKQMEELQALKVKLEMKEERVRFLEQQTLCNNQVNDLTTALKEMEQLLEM
Chain of UniProt Q9Y2X0 (Q9Y2X0 whole entry, looked up): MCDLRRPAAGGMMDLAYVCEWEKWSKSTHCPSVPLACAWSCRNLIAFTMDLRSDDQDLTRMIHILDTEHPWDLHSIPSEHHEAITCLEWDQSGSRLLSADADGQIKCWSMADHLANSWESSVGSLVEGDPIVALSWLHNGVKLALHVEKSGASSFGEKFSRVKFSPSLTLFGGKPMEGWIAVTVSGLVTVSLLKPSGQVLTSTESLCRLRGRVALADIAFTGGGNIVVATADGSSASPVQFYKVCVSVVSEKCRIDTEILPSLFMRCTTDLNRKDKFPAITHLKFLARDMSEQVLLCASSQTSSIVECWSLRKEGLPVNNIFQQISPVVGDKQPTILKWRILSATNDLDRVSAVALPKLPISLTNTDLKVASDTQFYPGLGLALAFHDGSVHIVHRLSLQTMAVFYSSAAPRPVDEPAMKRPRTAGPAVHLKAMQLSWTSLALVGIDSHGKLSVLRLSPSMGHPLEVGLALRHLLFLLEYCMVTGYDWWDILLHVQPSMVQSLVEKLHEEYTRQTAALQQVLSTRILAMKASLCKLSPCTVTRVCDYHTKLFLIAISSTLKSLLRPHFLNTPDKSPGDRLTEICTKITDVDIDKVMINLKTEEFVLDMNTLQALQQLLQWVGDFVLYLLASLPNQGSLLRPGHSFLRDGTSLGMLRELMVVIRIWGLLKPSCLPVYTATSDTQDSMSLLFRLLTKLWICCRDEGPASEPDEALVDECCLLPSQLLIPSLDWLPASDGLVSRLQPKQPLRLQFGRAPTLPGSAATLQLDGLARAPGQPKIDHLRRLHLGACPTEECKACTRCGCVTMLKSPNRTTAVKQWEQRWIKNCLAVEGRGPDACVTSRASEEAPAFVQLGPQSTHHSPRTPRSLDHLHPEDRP
Chain of UniProt Q8IYU8 (Q8IYU8 whole entry, looked up): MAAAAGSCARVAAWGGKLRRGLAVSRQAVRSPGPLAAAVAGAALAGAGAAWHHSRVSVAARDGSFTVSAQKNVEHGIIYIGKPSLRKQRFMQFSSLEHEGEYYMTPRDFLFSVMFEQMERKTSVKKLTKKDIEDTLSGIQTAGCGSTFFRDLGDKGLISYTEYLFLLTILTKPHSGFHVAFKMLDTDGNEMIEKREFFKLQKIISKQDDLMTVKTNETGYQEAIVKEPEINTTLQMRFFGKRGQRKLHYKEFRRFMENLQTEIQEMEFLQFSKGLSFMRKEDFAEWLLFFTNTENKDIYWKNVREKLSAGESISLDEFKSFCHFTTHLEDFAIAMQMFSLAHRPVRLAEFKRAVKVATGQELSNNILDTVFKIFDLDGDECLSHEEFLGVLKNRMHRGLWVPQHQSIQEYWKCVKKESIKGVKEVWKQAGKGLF
Chain of UniProt Q02750 (Q02750 whole entry, looked up): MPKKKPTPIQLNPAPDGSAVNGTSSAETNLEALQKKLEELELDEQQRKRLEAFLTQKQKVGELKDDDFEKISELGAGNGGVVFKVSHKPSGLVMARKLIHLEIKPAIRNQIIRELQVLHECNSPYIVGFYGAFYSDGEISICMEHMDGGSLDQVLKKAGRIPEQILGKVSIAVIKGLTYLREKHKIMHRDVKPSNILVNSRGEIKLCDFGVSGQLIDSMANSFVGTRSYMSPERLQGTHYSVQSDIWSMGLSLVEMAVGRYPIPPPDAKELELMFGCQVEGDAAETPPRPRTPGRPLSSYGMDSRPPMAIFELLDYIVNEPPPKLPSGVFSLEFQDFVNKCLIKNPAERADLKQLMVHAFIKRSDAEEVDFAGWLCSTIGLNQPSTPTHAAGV
Chain of UniProt Q9H0B6 (Q9H0B6 whole entry, looked up): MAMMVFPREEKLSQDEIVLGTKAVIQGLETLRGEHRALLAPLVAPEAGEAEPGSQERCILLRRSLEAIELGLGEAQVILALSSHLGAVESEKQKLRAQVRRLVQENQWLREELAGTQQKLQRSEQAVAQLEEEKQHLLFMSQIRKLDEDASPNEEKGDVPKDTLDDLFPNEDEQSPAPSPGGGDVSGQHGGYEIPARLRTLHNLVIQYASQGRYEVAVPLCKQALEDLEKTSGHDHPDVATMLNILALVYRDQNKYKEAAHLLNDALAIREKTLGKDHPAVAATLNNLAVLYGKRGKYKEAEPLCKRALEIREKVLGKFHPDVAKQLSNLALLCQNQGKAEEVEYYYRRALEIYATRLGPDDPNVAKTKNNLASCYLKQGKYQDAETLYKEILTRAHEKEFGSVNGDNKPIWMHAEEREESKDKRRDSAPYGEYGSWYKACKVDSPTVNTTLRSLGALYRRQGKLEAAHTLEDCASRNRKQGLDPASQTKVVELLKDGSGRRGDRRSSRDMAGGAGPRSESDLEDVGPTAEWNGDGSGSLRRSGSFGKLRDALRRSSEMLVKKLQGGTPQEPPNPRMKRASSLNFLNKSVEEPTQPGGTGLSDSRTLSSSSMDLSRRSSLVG
Chain of UniProt Q8WVR3 (Q8WVR3 whole entry, looked up): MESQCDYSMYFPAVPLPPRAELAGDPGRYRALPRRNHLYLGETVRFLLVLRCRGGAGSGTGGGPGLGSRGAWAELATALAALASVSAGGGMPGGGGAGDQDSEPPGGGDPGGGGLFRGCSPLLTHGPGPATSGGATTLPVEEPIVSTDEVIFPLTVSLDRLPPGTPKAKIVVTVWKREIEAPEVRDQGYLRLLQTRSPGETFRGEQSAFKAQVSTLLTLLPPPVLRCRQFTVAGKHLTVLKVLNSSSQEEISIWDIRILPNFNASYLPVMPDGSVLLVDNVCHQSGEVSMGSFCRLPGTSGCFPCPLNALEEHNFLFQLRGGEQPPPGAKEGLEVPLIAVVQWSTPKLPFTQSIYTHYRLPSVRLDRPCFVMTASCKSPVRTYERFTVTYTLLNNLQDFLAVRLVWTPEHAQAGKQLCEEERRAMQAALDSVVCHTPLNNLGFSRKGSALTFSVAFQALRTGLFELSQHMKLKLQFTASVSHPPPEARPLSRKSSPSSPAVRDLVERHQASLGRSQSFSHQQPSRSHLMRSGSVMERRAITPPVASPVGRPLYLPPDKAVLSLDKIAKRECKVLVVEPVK

log2 fold change, inactive:
MAP2K1 (UniProt Q02750) -0.021
MORC2 (UniProt Q9Y6X9) 0.054
KNSTRN (UniProt Q9Y448) 0.027
MORF4L1 isoform 2 (UniProt Q9UBU8) 0.011
KIF2C (UniProt Q99661) 0.048
MRPL30 isoform 2 (UniProt Q8TCC3) 0.04
L3HYPDH (UniProt Q96EM0) -0.021
MED16 (UniProt Q9Y2X0) 0.057
KIFC1 (UniProt Q9BW19) -0.025
MGAT5 (UniProt Q09328) 0.001
MICU2 (UniProt Q8IYU8) -0.019
MAPKAPK3 (UniProt Q16644) 0.006
KIF4A (UniProt O95239) -0.014
MAP11 (UniProt Q8WVR3) 0.037
KLC2 (UniProt Q9H0B6) 0.003
MAP2K5 (UniProt Q13163) 0.103
METTL7A (UniProt Q9H8H3) 0.036

The targets below were run with CC(C)(O)CC(=O)NCCn1ccc2ncnc(Nc3ccc(Oc4cccc(C(F)(F)F)c4)c(Cl)c3)c21 in the same assay as above.
Method in brief: as §1

log2 fold change, inactive:
MARK2 (UniProt E9PC69) -0.004
MICU1 isoform 3 (UniProt Q9BPX6) 0.001
MED12 isoform 2 (UniProt Q93074) -0.009
LYAR (UniProt Q9NX58) 0.016
MLH1 (UniProt P40692) -0.035
MIPEP (UniProt Q99797) 0.07
MAD2L1BP isoform 3 (UniProt Q15013) 0.015
LIG4 (UniProt P49917) -0.023
MCUB (UniProt Q9NWR8) 0.045
MOCS1 isoform 8 (UniProt Q9NZB8) 0.035
MAP3K4 (UniProt Q9Y6R4) 0.005
MAPKAPK2 (UniProt P49137) 0.016
MAPK9 (UniProt P45984) 0.002
MCMBP isoform 2 (UniProt Q9BTE3) 0.068
MRPL15 (UniProt Q9P015) -0.056
MRPL10 isoform 2 (UniProt Q7Z7H8) -0.019
MORC3 (UniProt Q14149) 0.013
LRRC40 (UniProt Q9H9A6) 0.025
LARP4B (UniProt Q92615) 0.069
MAP1S (UniProt Q66K74) -0.041
LTN1 isoform 3 (UniProt O94822) -0.066
MCCC1 (UniProt Q96RQ3) -0.042
MAP2K1 (UniProt Q02750) 0.075
MORC2 (UniProt Q9Y6X9) -0.035
KNSTRN (UniProt Q9Y448) 0.081
MORF4L1 isoform 2 (UniProt Q9UBU8) -0.062
KIF2C (UniProt Q99661) 0.025
MRPL30 isoform 2 (UniProt Q8TCC3) -0.084
L3HYPDH (UniProt Q96EM0) -0.004
MED16 (UniProt Q9Y2X0) 0.046
KIFC1 (UniProt Q9BW19) 0.007
MGAT5 (UniProt Q09328) 0.039
MICU2 (UniProt Q8IYU8) -0.026
MAPKAPK3 (UniProt Q16644) -0.003
KIF4A (UniProt O95239) 0.003
MAP11 (UniProt Q8WVR3) -0.008
KLC2 (UniProt Q9H0B6) 0.008
MAP2K5 (UniProt Q13163) -0.075
METTL7A (UniProt Q9H8H3) -0.025

Each target was assayed with CC(C)C1=C2N=C(C=C(N2N=C1)NCC3=CC=CC=C3)NCCCCCCN in the same assay as above.
Method in brief: as §1

log2 fold change, inactive:
MARK2 (UniProt E9PC69) 0.015
MICU1 isoform 3 (UniProt Q9BPX6) -0.02
MED12 isoform 2 (UniProt Q93074) -0.005
LYAR (UniProt Q9NX58) 0.004
MLH1 (UniProt P40692) -0.018
MIPEP (UniProt Q99797) -0.02
MAD2L1BP isoform 3 (UniProt Q15013) -0.037
LIG4 (UniProt P49917) 0.013
MCUB (UniProt Q9NWR8) -0.063
MOCS1 isoform 8 (UniProt Q9NZB8) 0.049
MAP3K4 (UniProt Q9Y6R4) -0.039
MAPKAPK2 (UniProt P49137) -0.046
MAPK9 (UniProt P45984) -0.029
MCMBP isoform 2 (UniProt Q9BTE3) 0.114
MRPL15 (UniProt Q9P015) -0.01
MRPL10 isoform 2 (UniProt Q7Z7H8) -0.04
MORC3 (UniProt Q14149) -0.007
LRRC40 (UniProt Q9H9A6) -0.011
LARP4B (UniProt Q92615) -0.02
MAP1S (UniProt Q66K74) -0.005
LTN1 isoform 3 (UniProt O94822) 0.079
MCCC1 (UniProt Q96RQ3) -0.014
MAP2K1 (UniProt Q02750) 0
MORC2 (UniProt Q9Y6X9) -0.039
KNSTRN (UniProt Q9Y448) -0.008
MORF4L1 isoform 2 (UniProt Q9UBU8) 0.019
KIF2C (UniProt Q99661) -0.014
MRPL30 isoform 2 (UniProt Q8TCC3) 0
L3HYPDH (UniProt Q96EM0) 0.004
MED16 (UniProt Q9Y2X0) -0.014
KIFC1 (UniProt Q9BW19) -0.012
MGAT5 (UniProt Q09328) -0.045
MICU2 (UniProt Q8IYU8) -0.016
MAPKAPK3 (UniProt Q16644) -0.011
KIF4A (UniProt O95239) -0.002
MAP11 (UniProt Q8WVR3) -0.005
KLC2 (UniProt Q9H0B6) -0.001
MAP2K5 (UniProt Q13163) -0.078
METTL7A (UniProt Q9H8H3) 0.017
